# Biological target: T1, Aspartate--tRNA(Asp/Asn) ligase (Mycobacterium tuberculosis (strain ATCC 25618 / H37Rv)) (UniProt P9WFW3); also: in the data most compounds retested in dose-response had high values
# T1 sequence (whole entry): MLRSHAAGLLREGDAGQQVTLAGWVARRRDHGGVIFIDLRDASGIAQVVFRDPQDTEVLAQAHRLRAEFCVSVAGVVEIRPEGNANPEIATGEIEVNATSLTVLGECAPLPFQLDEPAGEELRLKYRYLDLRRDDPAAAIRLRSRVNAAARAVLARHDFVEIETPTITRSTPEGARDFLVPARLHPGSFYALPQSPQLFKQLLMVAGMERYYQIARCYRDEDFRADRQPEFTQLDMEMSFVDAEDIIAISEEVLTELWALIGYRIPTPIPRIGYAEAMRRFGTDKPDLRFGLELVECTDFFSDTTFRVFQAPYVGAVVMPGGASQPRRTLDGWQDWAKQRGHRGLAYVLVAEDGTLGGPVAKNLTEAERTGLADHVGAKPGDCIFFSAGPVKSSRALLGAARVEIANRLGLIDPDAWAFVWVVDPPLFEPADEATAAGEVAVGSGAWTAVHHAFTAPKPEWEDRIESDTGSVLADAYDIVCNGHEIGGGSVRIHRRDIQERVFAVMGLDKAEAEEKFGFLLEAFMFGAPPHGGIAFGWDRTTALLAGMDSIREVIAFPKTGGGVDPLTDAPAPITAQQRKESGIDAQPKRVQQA
# Assay: Assay for Asp RNA synthetase-1 from Mycobacterium tuberculosis
# Format: functional
# Set-up: scale not given: direction of the effect not stated beside the values
# Details: 30 µM
row,SMILES,Percent Effect
1,CCn1nc2c(cc1=O)CN(Cc1nc(CCOC)no1)CC2,2.21%
2,N#CCCN(CCC#N)C(=O)CN1CCCC1Cc1cccc(F)c1 (stereo not drawn),5.73%
3,Cc1sc(NC(=O)CN(C)S(C)(=O)=O)c(C#N)c1C,1.76%
4,Cn1cccc1C(=O)N1CCN(CC2CC2)c2ncccc2C1,2.01%
5,Cc1cccc(OCCC(=O)N2CCN(S(=O)(=O)N(C)C)CC2)c1C,-1.74%
6,COC(=O)c1ccc(N2CCN(C(=O)c3cc(C)on3)C(C)C2)cc1 (stereo not drawn),5.2%
7,CC(C)c1nn(C)c(N(C)C)c1CNCC(O)c1ccccc1F (stereo not drawn),-7.16%
8,Cc1ccc([C@@H]2CN(C(=O)c3ccc[nH]3)C[C@H]2NC(=O)C2CC2)cc1,-1.93%
9,CC(C)NC(=O)[C@H]1C[C@@H]2[C@@H](C1)OCCN2Cc1cnn(C)c1,2.71%
10,CCOc1cc(C(=O)N2CCCC(c3noc(C)n3)C2)ccn1 (stereo not drawn),0.253%
11,O=C(N1CCCC1)N1CCC2(CCCN(CCOc3ccccc3)C2)C1 (stereo not drawn),-0.364%
12,Cc1cc(C)c(OCC(=O)NS(=O)(=O)c2c(C)noc2C)c(C)c1,-3.08%
13,O=C(NC1CC1)[C@@H]1CCO[C@@H]2CCN(C3CCOCC3)C[C@H]21,5.8%
14,Cc1nc(CN(C)C2CCCN(c3cccnn3)C2)no1 (stereo not drawn),-6.37%
15,CC(Cn1cccn1)NC(=O)NCc1ccccn1 (stereo not drawn),-4.37%
16,CCc1cnc(CNc2ccc(C(=O)N3CCCC(C)C3)cc2C)o1 (stereo not drawn),-5.74%
17,Cc1csc(CNC(=O)NCCc2ccc3c(c2)OCCO3)n1,-5.39%
18,O=C(NCCc1ccccc1)C1CCC(Cn2cnnn2)CC1 (stereo not drawn),-4.3%
19,CC(C)N1CCC(N2CCN(C3CCC3)CC2CCO)CC1 (stereo not drawn),-3.4%
20,CCc1csc(C2CCCN(C(=O)C3=NN(CC)C(=O)CC3)C2)n1 (stereo not drawn),-5.86%

# Biological target: Shiga toxin 2 (Escherichia coli O157:H7) (UniProt P09385+P09386)
# Assay: E. coli 0.157:H7 Shiga Toxin SOP - stx2 screening assay
# Format: functional
# Set-up: scale not given: direction of the effect not stated beside the values
# Details: 30 µM
row,SMILES,Percent Effect
1,O=C(NC1CCN(c2snc3ccccc23)CC1)C1CCC1,-22.1%
2,O=C(C[C@@H]1COC[C@H]2CN(Cc3ccncc3)C[C@@H]12)N1CCOCC1,-32%
3,O=C1CCC2(CCN(Cc3nccs3)CC2)N1Cc1ccccc1,13.1%
4,Cn1nc2c(cc1=O)CN(Cc1nnc(-c3ccco3)o1)CC2,2.57%
5,Cc1csc([C@@H]2C[C@@H]3CCN(C(=O)c4cc(C)on4)C[C@H]3O2)n1,-17.6%
6,COc1cccc(-c2nc(C)c(C(=O)N[C@@H](C)C(=O)O)s2)c1,-52%
7,CCn1cnnc1CNC(=O)N1CCC(Cc2cccnc2)CC1,2.96%
8,O=C(c1ccc2c(c1)OCO2)N1CCCSCC1CN1CCCC1 (stereo not drawn),-5.02%
9,c1csc(-c2nc(CN3CCOC(Cn4cccn4)C3)co2)c1 (stereo not drawn),13.2%
10,COc1ccccc1C(O)CNC(=O)NCc1cccnc1OC (stereo not drawn),9.52%
11,CCNC(c1ccc(OC)cc1)c1cccnc1 (stereo not drawn),1.33%
12,Cn1cc(C(=O)N2CC[C@@H]3[C@@H]2CCN3Cc2cccc(F)c2)cn1,0.579%
13,O=C(NCCCn1cncn1)NCC(c1ccccc1)N1CCCC1 (stereo not drawn),-13%
14,CC(=O)N1CCCN(Cc2csc(-c3ncccn3)n2)CC1,-13%
15,Cc1noc(CN2CCC(c3ccnn3CCO)CC2)n1,4.21%
16,Cc1nc2cc(C(=O)N3CCCC(n4cncn4)C3)ccc2n1C (stereo not drawn),-28.5%
17,OCCN1CCOC2(CCCN(c3cccc(F)c3)C2)C1 (stereo not drawn),-15.9%

row,SMILES,Percent Effect
1,OC1(Cn2ccc3ncccc32)CCN(Cc2ccccn2)CC1,-31.8%
2,O=C(NCc1ccc(OCC2CC2)nc1)c1c(F)cccc1F,0.72%
3,NC(=O)C1(c2cnccn2)CCCN1Cc1cc2ccccc2o1 (stereo not drawn),11.4%
4,CCn1nc2c(cc1=O)CN(Cc1nc(CCOC)no1)CC2,-7.6%
5,N#CCCN(CCC#N)C(=O)CN1CCCC1Cc1cccc(F)c1 (stereo not drawn),-0.707%
6,Cc1sc(NC(=O)CN(C)S(C)(=O)=O)c(C#N)c1C,-4.6%
7,Cn1cccc1C(=O)N1CCN(CC2CC2)c2ncccc2C1,-11.1%
8,Cc1cccc(OCCC(=O)N2CCN(S(=O)(=O)N(C)C)CC2)c1C,-7.47%
9,COC(=O)c1ccc(N2CCN(C(=O)c3cc(C)on3)C(C)C2)cc1 (stereo not drawn),23.5%
10,CC(C)c1nn(C)c(N(C)C)c1CNCC(O)c1ccccc1F (stereo not drawn),-23.3%
11,Cc1ccc([C@@H]2CN(C(=O)c3ccc[nH]3)C[C@H]2NC(=O)C2CC2)cc1,3.8%
12,CC(C)NC(=O)[C@H]1C[C@@H]2[C@@H](C1)OCCN2Cc1cnn(C)c1,-17.8%
13,CCOc1cc(C(=O)N2CCCC(c3noc(C)n3)C2)ccn1 (stereo not drawn),28.1%
14,O=C(N1CCCC1)N1CCC2(CCCN(CCOc3ccccc3)C2)C1 (stereo not drawn),-4.82%
15,Cc1cc(C)c(OCC(=O)NS(=O)(=O)c2c(C)noc2C)c(C)c1,21.6%
16,O=C(NC1CC1)[C@@H]1CCO[C@@H]2CCN(C3CCOCC3)C[C@H]21,-34.3%

# Reference: ChEMBL document CHEMBL3988442, “University of Dundee, Small-Polar-MMV Screening Library” (2021)
